Measured values published in PubChem BioAssay AID1053175 (ICCB-Longwood Screening Facility, Harvard Medical School, 2014).
The whole screen tested about 330,000 compounds, of which about 700 (0.21%) were called active. Shown is part of a subset that was picked to be rich in actives. A number with no mark means an inactive call.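 Rule for the calls: active = OD600 absorbance below the run mean of sample wells minus 3.6 SD, in any replicate (cut at about 0.56 in these data); inactive = the rest.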

Assay: antibacterial activity against Escherichia coli – OD600, primary screen (AID 1053175)
Details: Escherichia coli growth, OD600, 23 h; hits give low values

SMILES	OD600 absorbance
COCCNC(=O)N1C2CCC1C(C(=O)OC)=C(c1ccc(OC(F)(F)F)cc1)C2 (stereo not given)	0.679
Oc1ccc(C=NNP(=S)(c2ccccc2)c2ccccc2)cc1O	0.685
COc1cccc(N2C(=O)NC(=O)/C(=C\c3ccc([N+](=O)[O-])s3)C2=O)c1	0.482 (active)
CCN(CC)c1ccc([N+](=O)[O-])c2cccnc12	0.662
CCCCCCCCCCCCn1ccc(=N)cc1	0.07 (active)
CN1CCN(N=Cc2c[nH]c3ccccc23)CC1	0.702
Nc1nonc1C(=O)NN=Cc1ccc([N+](=O)[O-])o1	0.449 (active)
C[C@]12CCC3c4ccc(O)c(O)c4CCC3C1CCC2O (stereo not given in full)	0.667
C=C1C(=O)OC2CC(C)C3C=CC(=O)[C@@]3(C)C(O)C12 (stereo not given in full)	0.625
Cc1ccc(-n2c(-c3ccc([N+](=O)[O-])cc3)nc3ccccc3c2=O)cc1	0.718
COc1ccc(-n2c(C=C3C(=O)Nc4ccccc43)nc3ccccc3c2=O)cc1	0.706
COc1ccc(N2C(=O)/C(=C/c3ccco3)C(=O)NC2=S)cc1	0.67
O=[N+]([O-])c1cnc2ccc3ccccc3c2c1	0.447 (active)
COC(=O)C1=C(c2ccc(F)cc2OCc2ccccc2)CC2CCC1N2C(=O)NCc1ccco1 (stereo not given)	0.626
COC(=O)C1=C(c2cccc(OC)c2OC)CC2CCC1N2C(=O)N1CCOCC1 (stereo not given)	0.685
CC12CCC3C(CCC4CC(=NO)CCC43C)C1CCC2O (stereo not given)	0.701
CNC(=O)Nc1ccc(C(=O)NN=CC23CC[C@@H](O)CC2(O)CC[C@@H]2[C@@H]3CCC3(C)C(C4=CC(=O)OC4)CCC23O)cc1 (stereo not given in full)	0.72
COC(=O)C1=C(c2ccc(OC(F)(F)F)cc2)CC2CCC1N2C(=O)NC1CC1 (stereo not given)	0.688
O=C1NC(=O)N(c2ccccc2)C(=O)/C1=C/c1ccc([N+](=O)[O-])s1	0.531
COC(=O)C1=C(c2ccc(S(C)(=O)=O)cc2)CC2CCC1N2C(=O)NCc1ccc(F)cc1 (stereo not given)	0.701
